In PubChem BioAssay one finds viability and parasite load remaining data, which are given here for 13 compounds.

Values joined by “and” are separate entries in the source; they are usually repeats but may differ in a detail not shown here. Equal entries are not always repeated. Active and inactive are the calls of the source. Rule as the data show it: active = parasite load remaining mostly below about 12% (no sharp cut-off); inactive = mostly above about 10%.

The assay is described as follows: liver-stage malaria parasite growth inhibition, primary screen, cell-based, HepG2, luciferase luminescence, HepG2 viability (AID 624349).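 Also: 100% = mean of DMSO negative control wells on the same plate.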 The following applies: P. berghei liver stage in HepG2, luciferase luminescence, concentration not given here; parasite load remaining: stronger effect = lower value; viability: measured here: HepG2 viability without parasites.
In general, viability refers to a read-out of living cells in per cent, often relative to untreated cells. Turning to `CC(=O)[C@H]1CC[C@H]2[C@@H]3CC[C@H]4C[C@H](O)CC[C@]4(C)[C@H]3C(=O)C[C@]12C`, the viability came to 72.4% and the parasite load remaining was 70.8% (inactive).

As to `CC(C)c1c(CN(C)C(C)Cc2ccccc2)n(C)n(-c2ccccc2)c1=O` (stereo unspecified), the parasite load remaining is 76.8% (inactive) and the viability amounted to 87.3%.

For `COP(=O)(OC)OC=C(Cl)Cl`, the viability was 96% and the parasite load remaining was 43.6% (inactive).

On to `COc1ccc(CN2CCNCC2)c(OC)c1OC`, for which the viability is 118% and 81.2%; the parasite load remaining was 122% (inactive) and 71.5% (inactive).

As for `COP(=O)(OC)C(O)C(Cl)(Cl)Cl` (stereo unspecified), the viability is 48.9% and 90.6%; the parasite load remaining was 19.7% (inactive) and 127% (inactive).

With `CCCCc1ccc(C(=O)O)nc1`, the viability is 102% and 74.9%; the parasite load remaining was 113% (inactive) and 80.1% (inactive).

Turning to `c1ccc(C2CC2)c(OCC2=NCCN2)c1`, the viability was 96.5% and the parasite load remaining is 45.2% (inactive).

`Fc1ccc(C(OCCN2CCN(CCCc3ccccc3)CC2)c2ccc(F)cc2)cc1`: the parasite load remaining is 40.3% (inactive) and 56% (inactive); the viability was 74.4% and 71%.

With `C[C@]12CC[C@H](O)CC1=CC[C@@H]1[C@@H]2CC[C@]2(C)C(=O)CC[C@@H]12`, the parasite load remaining is 67.8% (inactive) and 14.9% (inactive); the viability was 72.6% and 126%.

Consider `O=C(O)Cc1ccccc1`, for which the viability was 91.1% and 112%; the parasite load remaining is 25.8% (inactive) and 52.8% (inactive).

In the case of `NCC1(CC(=O)O)CCCCC1`, the viability is 103% and 169%; the parasite load remaining is 131% (inactive) and 58.8% (inactive).

On to `CCCC[N+]1(C)[C@@H]2CC(OC(=O)[C@H](CO)c3ccccc3)C[C@H]1[C@@H]1O[C@@H]12` (stereo partly specified), for which the viability stood at 61.5% and the parasite load remaining is 35.4% (inactive).

`CC(C)NCC(O)c1ccc(N)c(C#N)c1` (stereo unspecified): the parasite load remaining was 53.9% (inactive) and the viability was found to be 161%.
